We go through 16 molecules from PubChem BioAssay (NCI).

Test in all cases: NCI-60 one-dose screen, 48 h (100 = growth as untreated, 0 = no growth, -100 = all killed)
One experiment concerns NCI-H23 lung. The settings on record: 10 µM unless noted.
A further experiment concerns NCI-H226 lung. The conditions noted are these: 10 µM unless noted.
For a further experiment, the system named is NCI-H322M lung. The conditions noted are these: 10 µM unless noted.
The next experiment has as its system NCI-H460 lung. The conditions noted are these: 10 µM unless noted.
A further experiment has as its system HOP-92 NSCLC. The conditions noted are these: 10 µM.
The test system of another experiment is NCI-H522 lung. The conditions noted are these: 10 µM.
A further experiment has as its system A549/ATCC NSCLC. The settings on record: 10 µM unless noted.
The test system of a further experiment is 786-0 renal. The settings on record: 10 µM unless noted.
In a further experiment the test system is COLO 205 colon. The settings on record: 10 µM unless noted.

Each structure is given as a SMILES string. Compounds without any hit were thinned out: in the full panel of roughly 83,000, 20% have a hit.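 Treatment: one concentration, 48 hours, 96-well format. Scoring: percent growth, with anything below 10 considered active.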 A number with no mark means an inactive call. Calls of active or inactive are those of the source.

For `Cc1nc2c(nnn2-c2ccccc2)c2nc(-c3ccccc3)oc(=O)c12`, the growth was 109% in the experiment with NCI-H23 lung; 99.8% in the experiment on NCI-H226 lung; 103% with NCI-H322M lung; 116% in the experiment with NCI-H460 lung; 107% with HOP-92 NSCLC; 105% with NCI-H522 lung. Moreover, the growth in the experiment on A549/ATCC NSCLC was 116%; in the experiment on 786-0 renal, 101%; with COLO 205 colon it was 115%.
On to `COc1cc(CNC(=O)CCCC/C=C/C(C)C)ccc1OCc1nnc(Nc2ccccc2F)o1`, for which the growth is 63.8% in the experiment with NCI-H23 lung; 64.5% in the experiment with NCI-H226 lung; 86.1% with NCI-H322M lung; 80.3% in the experiment on NCI-H460 lung; 56.4% in the experiment with HOP-92 NSCLC; 60.3% in the experiment on NCI-H522 lung. Besides, the results for the growth in the experiment with A549/ATCC NSCLC, with 786-0 renal and in the experiment on COLO 205 colon were 105%, 12% and 104%, respectively.
Regarding `O=C(/C=C1\C(=O)N(Cc2ccc([N+](=O)[O-])cc2)c2ccccc21)c1ccc(OCCN2CCCCC2)cc1`, the growth was -10.4% (active) with NCI-H23 lung; -41.1% (active) with NCI-H226 lung; 49.2% in the experiment on NCI-H322M lung; 39% in the experiment with NCI-H460 lung; -74.5% (active) in the experiment on HOP-92 NSCLC; -75% (active) in the experiment with NCI-H522 lung. Moreover, the growth in the experiment on A549/ATCC NSCLC was 48.2%; in the experiment with 786-0 renal it was -88.1% (active); with COLO 205 colon, -49.5% (active).
Regarding `CC[C@H](Nc1ncnc2nc[nH]c12)c1nc2cccc(NCc3ccc(C(=O)NO)o3)c2c(=O)n1-c1ccccc1`, the growth in the experiment with NCI-H23 lung is 98.1%; in the experiment with NCI-H226 lung it was 109%; with NCI-H322M lung, 97.4%; with NCI-H460 lung, 111%; in the experiment with HOP-92 NSCLC, 82.6%; in the experiment on NCI-H522 lung it was 76.7%. Further, the growth was 102% with A549/ATCC NSCLC, 94.1% with 786-0 renal and 115% with COLO 205 colon.
Consider `O=C(N/N=C/c1ccccc1Cl)c1cccc2ccccc12`, for which the growth in the experiment on NCI-H23 lung was 97.9%; with NCI-H226 lung, 99.7%; in the experiment on NCI-H322M lung it was 108%; in the experiment with NCI-H460 lung, 98.9%; with HOP-92 NSCLC, 94.8%; with NCI-H522 lung it was 84.5%. Further, the growth in the experiment with A549/ATCC NSCLC was 97.5%; in the experiment with 786-0 renal, 105%; with COLO 205 colon, 114%.
For `Cc1ccc([C@@H]2C[C@H](O)Cc3ccccc3N2)s1`, the growth is 90.7% in the experiment with NCI-H23 lung; 124% in the experiment with NCI-H226 lung; 110% in the experiment on NCI-H322M lung; 101% in the experiment on NCI-H460 lung; 78.8% with HOP-92 NSCLC; 117% in the experiment with NCI-H522 lung. Moreover, the growth in the experiment with A549/ATCC NSCLC was 104%; in the experiment with 786-0 renal, 114%; in the experiment with COLO 205 colon, 98.8%.
For the molecule `C/C(=N\Nc1cccc(Cl)n1)c1ccccn1`, the growth in the experiment on NCI-H23 lung was 16.8%; with NCI-H226 lung it was -3.86% (active); in the experiment on NCI-H322M lung, 23.7%; with NCI-H460 lung it was 5.39% (active); with HOP-92 NSCLC, 40.5%; in the experiment with NCI-H522 lung, 24.6%. Besides, the growth with A549/ATCC NSCLC is 9.19% (active); in the experiment with 786-0 renal, 8.33% (active); in the experiment on COLO 205 colon, 10.6%.
Consider `OCC(O)C(O)CC1SCCS1` (centres undefined), for which the growth is 97.3% in the experiment on NCI-H23 lung; 91.9% in the experiment with NCI-H226 lung; 109% in the experiment on NCI-H322M lung; 108% in the experiment with NCI-H460 lung; 104% in the experiment with HOP-92 NSCLC; 96.6% with NCI-H522 lung. Also, the growth in the experiment on A549/ATCC NSCLC is 101%; in the experiment on 786-0 renal, 96%; with COLO 205 colon, 106%.
For the molecule `COc1cc(OC)c2c(=O)cc(-c3ccccc3)oc2c1`, the growth in the experiment on NCI-H23 lung is 106%; with NCI-H226 lung, 101%; with NCI-H322M lung, 93.2%; in the experiment with NCI-H460 lung, 104%; in the experiment on HOP-92 NSCLC, 54.9%; in the experiment on NCI-H522 lung, 82.8%. Further, the growth in the experiment on A549/ATCC NSCLC is 96.7%; with 786-0 renal, 49%; in the experiment with COLO 205 colon, 117%.
As for `O=C1N/C(=N\c2nnc(-c3ccc(O)cc3)s2)S/C1=C\c1ccccc1O`, the growth in the experiment with NCI-H23 lung was 95.2%; in the experiment with NCI-H226 lung, 99.6%; in the experiment with NCI-H322M lung it was 91.9%; in the experiment on NCI-H460 lung, 102%; with HOP-92 NSCLC, 81.7%; with NCI-H522 lung, 93.6%. Further, the growth was 103% in the experiment with A549/ATCC NSCLC, 97.5% in the experiment on 786-0 renal and 114% in the experiment with COLO 205 colon.
`Cc1nc(N)sc1C(=O)NCCO`: the growth with NCI-H23 lung is 106%; in the experiment on NCI-H226 lung, 97.2%; with NCI-H322M lung it was 127%; in the experiment with NCI-H460 lung, 115%; in the experiment on HOP-92 NSCLC, -17.9% (active); in the experiment with NCI-H522 lung, 34.5%. Besides, the growth in the experiment with A549/ATCC NSCLC was 111%; in the experiment on 786-0 renal it was 129%; in the experiment with COLO 205 colon, 126%.
As to `CCOC(=O)C1=C(c2ccccc2)NC(=O)NC1CN1C(=O)c2ccccc2C1=O` (centres undefined), the growth in the experiment on NCI-H23 lung is 93.9%; in the experiment with NCI-H226 lung it was 105%; in the experiment with NCI-H322M lung, 118%; with NCI-H460 lung it was 105%; in the experiment on HOP-92 NSCLC, 72.9%; in the experiment on NCI-H522 lung it was 108%. The growth was 127% in the experiment on A549/ATCC NSCLC, 102% in the experiment on 786-0 renal and 116% in the experiment on COLO 205 colon.
For `N=C(N)N=Nc1ccc(NN=C(N)N)c2ccccc12`, the growth is 106% in the experiment on NCI-H23 lung; 117% with NCI-H226 lung; 97% in the experiment with NCI-H322M lung; 108% in the experiment with NCI-H460 lung; 93.7% with HOP-92 NSCLC; 87.1% with NCI-H522 lung. Further, the growth is 97.8% with A549/ATCC NSCLC, 95.3% in the experiment with 786-0 renal and 111% with COLO 205 colon.
Take `CCOc1ccc2nc3ccc(Cl)cc3nc2c1`: the growth is 65.4% with NCI-H23 lung; 81.3% in the experiment with NCI-H226 lung; 96.6% in the experiment on NCI-H322M lung; 95.9% with NCI-H460 lung; 73.9% with HOP-92 NSCLC; 76.9% in the experiment with NCI-H522 lung. In addition, the figures for the growth with A549/ATCC NSCLC, in the experiment on 786-0 renal and in the experiment on COLO 205 colon were 94.9%, 81.1% and 114%, respectively.
In the case of `COC(=O)/C(Br)=C/c1c[nH]c2ccc(Br)cc12`, the growth is 98.9% in the experiment on NCI-H23 lung; 90.9% in the experiment with NCI-H226 lung; 100% in the experiment on NCI-H322M lung; 112% with NCI-H460 lung; 41.6% in the experiment with HOP-92 NSCLC; 63.9% with NCI-H522 lung. Also, the growth is 89.9% in the experiment with A549/ATCC NSCLC, 55% in the experiment with 786-0 renal and 95.8% in the experiment on COLO 205 colon.
As to `CCC(CCCN1C(=O)c2ccccc2C1=O)Nc1cc(OC)cc2cccnc12` (centres undefined), the growth with NCI-H23 lung is 97.6%; with NCI-H226 lung it was 107%; in the experiment with NCI-H322M lung it was 116%; in the experiment with NCI-H460 lung, 112%; in the experiment on HOP-92 NSCLC, 72.4%; in the experiment on NCI-H522 lung, 103%. The growth in the experiment with A549/ATCC NSCLC is 106%; in the experiment on 786-0 renal, 103%; in the experiment with COLO 205 colon, 119%.
